In article PMC4336329 (PLoS ONE, 2015):
In all, about 310,000 compounds went through this assay and about 2,200 (0.71%) showed an effect of 50% or more. The effect is printed as a negative number. For the sample, strong results were picked, then their nearest neighbours and some compounds at random.

Each compound was assayed against human ether-à-go-go-related gene (hERG) potassium channel (human, UniProt Q12809) (assay: primary screen, population patch clamp on CHO cells stably expressing hERG; higher = less effect of the substance).
Chain of human ether-à-go-go-related gene (hERG) potassium channel (Q12809 whole entry, looked up): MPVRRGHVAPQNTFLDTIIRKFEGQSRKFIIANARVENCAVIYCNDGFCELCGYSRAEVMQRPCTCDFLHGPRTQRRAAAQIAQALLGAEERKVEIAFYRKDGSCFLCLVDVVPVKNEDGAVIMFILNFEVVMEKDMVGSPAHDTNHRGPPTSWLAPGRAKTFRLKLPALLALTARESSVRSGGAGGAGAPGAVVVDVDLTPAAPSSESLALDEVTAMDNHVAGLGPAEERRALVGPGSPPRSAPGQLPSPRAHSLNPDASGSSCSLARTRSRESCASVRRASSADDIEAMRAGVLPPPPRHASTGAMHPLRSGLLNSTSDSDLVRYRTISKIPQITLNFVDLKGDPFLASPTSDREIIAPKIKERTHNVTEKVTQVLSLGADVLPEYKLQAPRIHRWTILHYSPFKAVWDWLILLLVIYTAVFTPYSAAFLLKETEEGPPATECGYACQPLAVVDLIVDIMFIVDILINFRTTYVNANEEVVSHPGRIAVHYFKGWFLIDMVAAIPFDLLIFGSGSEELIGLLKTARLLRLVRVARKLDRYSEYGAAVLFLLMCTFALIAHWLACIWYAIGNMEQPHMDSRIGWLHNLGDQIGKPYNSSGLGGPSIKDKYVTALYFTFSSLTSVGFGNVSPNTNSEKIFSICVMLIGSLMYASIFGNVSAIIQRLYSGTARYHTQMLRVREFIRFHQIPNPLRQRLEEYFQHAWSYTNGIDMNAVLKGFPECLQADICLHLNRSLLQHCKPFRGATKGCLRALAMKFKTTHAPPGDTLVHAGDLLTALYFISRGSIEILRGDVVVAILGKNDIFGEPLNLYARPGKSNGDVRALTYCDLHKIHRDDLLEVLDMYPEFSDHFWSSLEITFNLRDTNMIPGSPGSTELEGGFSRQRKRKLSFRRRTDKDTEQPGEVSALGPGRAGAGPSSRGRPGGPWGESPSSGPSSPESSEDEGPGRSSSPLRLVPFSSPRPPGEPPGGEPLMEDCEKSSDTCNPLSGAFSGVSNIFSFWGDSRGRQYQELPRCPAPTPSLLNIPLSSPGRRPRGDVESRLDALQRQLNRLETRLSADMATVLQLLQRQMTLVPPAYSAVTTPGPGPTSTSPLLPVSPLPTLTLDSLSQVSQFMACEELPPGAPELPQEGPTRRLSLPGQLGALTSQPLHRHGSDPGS

SMILES	hERG current change (%, negative = inhibition) at 1uM
COc1ccc(-c2[nH]ncc2CN(C)C(C)c2ccncn2)c(F)c1 (stereo not drawn)	1.94%
CC12CC3CC(C)(C1)CC(C(=O)NNC(=O)c1ccncc1)(C3)C2	-7.13%
CCOc1ccc(C(C)=O)cc1CN1C(=O)NC2(CCCCCCC2)C1=O	-51.8%
CCC1CCCCN1C(=O)c1sc2nc(C)nc(N(CC)CC)c2c1C (stereo not drawn)	5.72%
CCOC(=O)C1CCN(CC(O)COc2ccc(C(=O)CC)cc2)CC1.Cl (stereo not drawn)	-49.5%
CCCCCCCCCCOC(=O)Cn1c(COc2ccccc2OC)[n+](C)c2ccccc21.[Cl-]	-33.2%
O=[N+]([O-])c1cccc2ccc(/C=C/c3ccc(Cl)cc3)nc12	1.88%
Cc1ccc(C(=O)N/C(=C/c2cccs2)C(=O)NCCCn2ccnc2)cc1	-50%
O=C(CSc1nc2ccccc2c(=O)n1CCCO)NCc1ccccc1	-4.26%
CN1CCC(=NNC(=O)CN(c2cccc(Br)c2)S(C)(=O)=O)CC1	1.22%
F[B-](F)(F)F.OCCCCC[NH+]=c1cc(-c2ccccc2)oc2ccc(Cl)cc12	-86.1%
Clc1ccc(C2=C3CCCCn4c(-c5ccccc5)c[n+](c43)C2)cc1.[Br-]	-83.1%
COC(=O)c1[nH]c2ccc(Br)cc2c1NC(=O)CN1CCCc2ccccc21	8.7%
Cc1cc(C)c2cc(C(=O)N3CCC(C(=O)c4ccc(F)cc4)CC3)[nH]c2c1	8.43%
CCc1ccc(NC(=O)Nc2cc(C(=O)O)ccc2N2CC3CC(C2)c2cccc(=O)n2C3)cc1 (stereo not drawn)	19.5%
CCc1cc(=O)oc2c(C)c(OCC(=O)NCCCn3ccnc3)ccc12	5.28%
COc1cccc(N2CC(C(=O)OC(C)C(=O)c3ccccc3)CC2=O)c1 (stereo not drawn)	5.64%
Cc1cccc(C)c1NC(=O)NC1(C(=O)NCc2ccncc2)CCCCC1	12.6%
CCOc1cccc(C2/C(=C(/O)c3ccc4c(c3)CC(C)O4)C(=O)C(=O)N2Cc2cccnc2)c1 (stereo not drawn)	18.4%
CC(=O)Oc1c(C)c2c3c(c1OC(C)=O)[C@@H](C)CC[C@@H]3[C@@H](C)C[C@H]2C=C(C)C	11.1%
CCSC1(SCC)N=C(N)C2(C#N)C(c3ccccc3)NC3=C(CCC3)C12C#N (stereo not drawn)	14.4%

SMILES	hERG current change (%, negative = inhibition) at 1uM
CCOC(=O)c1c(NC(=O)c2ccccc2C(=O)O)sc2c1CCC2	2.17%
CCOCCCn1c(=NC(=O)c2cccs2)c(C#N)cc2c(=O)n3ccccc3nc21	-49.3%
CCN(CC)S(=O)(=O)c1cccc(NC(=O)c2ccc(C#N)cc2)c1	3.29%
CN(c1ccc(OCC(=O)NCc2cccnc2)cc1)S(=O)(=O)c1ccc(Cl)cc1	-4.28%
CC(C)C[C@@H](COc1ccccc1)N1CCN(CCc2ccccc2)CCC1=O	-61.7%
CCc1nnc(NC(=O)CN2CCN(C(=O)c3ccccc3)CC2)s1	10.9%
O=C1CC(Nc2ccc(N3CCOCC3)cc2)C(=O)N1c1ccccc1F (stereo not drawn)	3.19%
CCC1(CC)NC(=O)N(CC(=O)OCC(=O)Nc2ccc(F)c(F)c2F)C1=O	4.85%
Cc1ccc(N(CC(=O)NC(C)(C)C)C(=O)CNC(=O)c2cccs2)cc1	7.4%
COCCCNC(=O)c1cccn2c(=O)c3cc4ccccc4cc3nc12	-8.65%
Cc1cc(N2CCN(Cc3nc(-c4ccc(Cl)cc4)oc3C)CC2)cc(C)n1	-57.8%
S=C(Nc1ccc(Cl)cc1)N(CCCN1CCOCC1)Cc1ccco1	-8.98%
CS(=O)(=O)N1CCN(c2ccccc2NC(=O)c2cc(Br)ccc2Cl)CC1	-1.64%
OCC1(Cc2ccc(Cl)cc2)CCN(Cc2ccc(F)c(F)c2)CC1	-4.29%
CCOC(=O)c1[nH]c2ccc(OC)cc2c1NC(=O)CCN1CCN(Cc2ccccc2)CC1	-36%
COc1ccc(C(C)n2c(C)c3c(C)nnc(C)c3c2C)cc1 (stereo not drawn)	-52.3%
O=C1CS/C(=N/N=C2C3CC4CC(C3)CC2C4)N1	-4.65%
CNc1nc(C)nc(-n2nc(C)cc2C)n1	9.5%
CN(C)c1ccc(NC(=O)CN2CCC(C(=O)c3ccc(F)cc3)CC2)cc1	-4.93%
COc1cccc(N2CCN(CC(=O)C34CC5CC(CC(C5)C3)C4)CC2)c1	14%
Cl.c1ccc(COc2ccccc2CNC23CC4CC(CC(C4)C2)C3)cc1	-73.8%

SMILES	hERG current change (%, negative = inhibition) at 1uM
Cc1ccc(S(=O)(=O)NCc2ccc(C(=O)NCCCN3CCC(Cc4ccccc4)CC3)cc2)cc1	-52.4%
CN(CCC#N)C(=O)COc1ccc(Br)cc1Cl	3.5%
CSCC(C)N1CCC(CO)(CCCc2ccccc2)CC1 (stereo not drawn)	-11.2%
Cn1ccnc1SCC(=O)Nc1cc(C(F)(F)F)ccc1N1CCOCC1	-0.591%
CCOc1ccc(OCC(=O)Nc2ccc(OC)cc2[N+](=O)[O-])cc1	8.89%
O=C(CSc1nc(C(F)(F)F)cc(=O)[nH]1)N1CCCCCC1	5.27%
O=C(NN=C1C2CC3CC(C2)CC1C3)c1ccncc1	-0.112%
O=C(NCc1ccccn1)c1ccc(OC2CCN(Cc3ccc(F)cc3F)CC2)cc1	0.219%
COC(=O)c1[nH]c2ccc(Cl)cc2c1NC(=O)CCN1CCN(C2CCCCC2)CC1	-69.5%
CCOc1ccccc1-n1c(SCC(=O)Nc2nccs2)nnc1-c1ccoc1C	11.5%
C#Cc1ccc(CN2CCN(CCCc3ccccc3)C(CCO)C2)cc1 (stereo not drawn)	-14.1%
CN(C)[C@@H]1CCC[C@H]1OC(=O)C(c1ccccc1)c1ccccc1	-40.2%
N/C(=N\OC(=O)c1cc(-c2ccccc2)nc2ccccc12)c1ccncc1	8.01%
COc1ccc(S(=O)(=O)NCCc2csc(-c3cccnc3)n2)cc1	-9.72%
Cc1ccccc1CN1C[C@@H]2C[C@@H](c3cn[nH]c3-c3ccc(F)cc3)N3CCC[C@@]23C1=O	-12.9%
CC(C)(C)C(=O)Nc1scc(-c2ccc(-c3ccccc3)cc2)c1C(=O)O	21.8%
Cc1ccc(C2=CC(=O)C[C@H](c3ccc(Cl)cc3)C2)cc1	10.4%
O=C(CCNS(=O)(=O)c1ccc(Cl)cc1)N1CCN(Cc2ccccc2)CC1	-16.1%
CC(=O)NCCC(=O)N(C)CC1CCN(CCc2cccc(C(F)(F)F)c2)CC1	12.5%
CCOC(=O)C1CCCN(CCC(=O)Nc2cc(C)ccc2C)C1.Cl (stereo not drawn)	-8.02%
CC(=O)c1ccc2c(c1)OCCOCCOCCO2	12.3%

SMILES	hERG current change (%, negative = inhibition) at 1uM
COc1ccc(CN2CCN(CC3CC3)CC2CCO)c(C)c1C (stereo not drawn)	13.2%
Cc1ccc(-c2nn(-c3ccccc3)cc2/C=N/n2c(-c3cccs3)n[nH]c2=S)cc1	15%
COc1ccc(-n2nnnc2SCC(=O)c2ccc(O)c(O)c2)cc1	1.49%
Cl.N=c1n(CCN2CCCC2)c2ccccc2n1CC(O)c1ccco1 (stereo not drawn)	-3.97%
COCCCn1c(=NC(C)=O)c(C#N)cc2c(=O)n3cccc(C)c3nc21	-7.03%
N[C@@H]1CONC1=O	18.7%
CC(=O)c1cccc(OCC(O)CN2CCN(S(=O)(=O)c3c(F)cccc3F)CC2)c1.O=C(O)C(=O)O (stereo not drawn)	1.4%
COc1cccc(NC(=O)c2cc3c(=O)n4ccccc4nc3n(CC(C)C)c2=N)c1	-87.5%
COc1ccccc1N1CCN(CCCC(=O)c2ccc(F)cc2)CC1	-43.2%
Cn1c(Nc2ccccc2)nc2ccccc21	8.25%
CCC(C)C(=O)N[C@@H](c1ccccc1)[C@@H](O)C(=O)O[C@H]1C[C@@]2(O)[C@@H](OC(=O)c3ccccc3)C3[C@](C)(C(=O)[C@H](OC(C)=O)C(=C1C)C2(C)C)[C@@H](O)C[C@H]1OC[C@@]31OC(C)=O (stereo partly drawn)	7.34%
OCC1(Cc2ccc(F)cc2F)CCCN(CCCc2ccccc2)C1 (stereo not drawn)	-56.1%
O=C(CC1CCCCC1)NCc1ccco1	7.39%
CCOC(=O)C1(Cc2ccc(Cl)cc2)CCN(C(=O)C2=NNC(=O)CC2)CC1	-61.2%
CCOC(=O)C1(Cc2ccccc2)CCN(Cc2cn[nH]c2-c2ccccc2)CC1	1.58%
COc1cc(O)c(C(CCN2CCCCC2)c2ccc3c(c2)OCO3)c(OC)c1 (stereo not drawn)	-72.1%
C[C@@H]1CN(Cc2nc(Cc3ccccc3F)no2)C[C@H](C)O1	8.68%
O=[N+]([O-])c1ccc(N2CCN(c3ccccc3Cl)CC2)cn1	-10%
COC(=O)CN1C(=O)Nc2ccc(Cl)cc2C1c1ccccc1 (stereo not drawn)	22.6%
CCOc1ccc(CN2CCN(Cc3ccc(C)o3)CC2CCO)cc1 (stereo not drawn)	-87.8%
COc1ccc(CNC(=O)C2(CC3CC(c4ccccc4)=NO3)CCN(C(=O)CCCCCBr)CC2)cc1 (stereo not drawn)	-60.3%
